In PubChem BioAssay AID2551 (National Center for Advancing Translational Sciences (NCATS), 2010):
About 17,000 (5.5%) of roughly 310,000 compounds were called active. Entries that show only a call come without a potency. Another 11% or so got no clear call; they are omitted. Calls come from the whole dose curve; as a rule, active = well fitted inhibition curve with a large enough effect; inconclusive = small, poorly fitted or top-dose-only effect, or effect the other way; inactive = no such curve, though single readings can be large or run the other way. For the sample, actives were picked, then their nearest neighbours and some compounds at random.

These compounds were tested against Nuclear receptor ROR-gamma (Mus musculus) (UniProt P51450) (assay: qHTS for inhibitors of ROR gamma transcriptional activity). Conditions: Drosophila S2 Gal4-RORgamma UAS-luciferase reporter, 20 h; series mostly up to 53.6 µM.
Nuclear receptor ROR-gamma (Mus musculus), sequence (P51450 whole entry, looked up, the tested form may be a part): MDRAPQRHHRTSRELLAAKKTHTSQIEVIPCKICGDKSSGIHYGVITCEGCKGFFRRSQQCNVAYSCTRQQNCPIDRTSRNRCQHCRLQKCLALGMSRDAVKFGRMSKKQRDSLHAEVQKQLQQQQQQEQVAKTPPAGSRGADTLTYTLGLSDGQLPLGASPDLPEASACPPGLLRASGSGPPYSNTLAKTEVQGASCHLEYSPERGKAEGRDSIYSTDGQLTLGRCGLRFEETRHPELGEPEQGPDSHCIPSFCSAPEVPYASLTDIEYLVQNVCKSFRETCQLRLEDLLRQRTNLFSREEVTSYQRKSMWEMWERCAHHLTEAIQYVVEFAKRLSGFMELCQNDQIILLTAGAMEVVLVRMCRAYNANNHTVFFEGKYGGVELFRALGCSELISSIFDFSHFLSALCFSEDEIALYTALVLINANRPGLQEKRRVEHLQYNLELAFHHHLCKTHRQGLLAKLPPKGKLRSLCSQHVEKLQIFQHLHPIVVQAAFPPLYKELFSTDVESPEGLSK
Method in brief: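 Drosophila S2 cells stably expressing Gal4-DBD/mouse RORγ fusion under metallothionein promoter plus UAS-luciferase; compound 1 h, then 700 uM CuSO4 induction for 20 h at ambient temperature; inhibition read as reduced luminescence.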
Note: nearly all actives have a fitted effect of over 60% in size.
Potency is the fitted concentration of half-maximal effect.

Row | SMILES | Potency
1 | Cc1ccc(N(Cc2ccccc2O)C(=O)c2ccccc2F)cc1 | inactive
2 | COc1ccc(/C=N/NC(=O)c2ccncc2)cc1CN1CCCc2ccccc21 | 11.2 µM (active)
3 | Cc1ccc(N2C(=O)C3C4C=CC(CC4)C3C2=O)cc1Br (stereo unspecified) | inactive
4 | NC(=O)c1cc(S(=O)(=O)N2CCCC2)ccc1OCc1ccc(F)cc1 | inactive
5 | CCN(CC(=O)NC(=O)NCc1ccccc1)Cc1nc2ccccc2c(=O)[nH]1 | 0.355 µM (active)
6 | C=CCNC(=S)N/N=C/c1ccc(C)s1 | inactive
7 | COc1cc2c(cc1OC)C(c1cccc([N+](=O)[O-])c1)=NCC2 | inactive
8 | Cc1cccc(OCC(=O)Nc2ccc(NC(=O)c3ccco3)c(C)c2)c1 | inactive
9 | Cc1ccc(C(=O)Nc2nnc(C3=COCCO3)o2)cc1C | 0.282 µM (active)
10 | C/C(=N\NC(=O)c1cc(-c2ccc(O)cc2)nc2ccccc12)c1cccnc1 | inactive
11 | CCCC(=O)N(CCc1ccccc1)Cc1nc2ccccc2c(=O)[nH]1 | inactive
12 | CCOC(=O)C1(CCOC)CCN(Cc2ccc(C(=O)OC)cc2)CC1 | 7.08 µM (active)
13 | CCOc1ccc(OCCSc2nc3ccccc3n2CC(=O)O)cc1 | inactive
14 | CC(=O)Oc1ccc2c(=O)oc(-c3ccc([N+](=O)[O-])cc3)nc2c1 | inactive
15 | CC(C)c1ccc(NC(=S)NNc2ccc(Cl)c(C(=O)O)c2)cc1 | inactive
16 | CCN1C(=S)N[C@@H](c2cccc(C(F)(F)F)c2)C(C(=O)OC)=C1C | inactive

Row | SMILES | Potency
17 | CCC1S/C(=N/N=C/c2ccco2)NC1=O (stereo unspecified) | 1.26 µM (active)
18 | COC(=O)[C@@H](Cc1ccccc1)NC(=O)NCCc1ccccc1 | inactive
19 | COc1ccc(C2(O)C(=O)Nc3ccccc32)cc1 (stereo unspecified) | inactive
20 | COc1ccc(NC(=O)c2cccc3c2C(=O)N(CC2CCCO2)C3)cc1OC (stereo unspecified) | inactive
21 | Cc1cccc(C(=O)OCC(=O)NCC(C)C)c1O | inactive
22 | Cc1sc2ncn(CC(=O)NCCCC(=O)NCc3ccc(F)cc3)c(=O)c2c1C | inactive
23 | C=CCn1c(=S)sc2c(=O)[nH]c(C)nc21 | inactive
24 | Cc1ccc(N(C(=O)c2snc(C(N)=O)c2N)C(C(=O)NCC2CCCO2)c2c[nH]c3ccccc23)cc1 (stereo unspecified) | inactive
25 | CCc1cccc(C)c1NC(=S)N(CCCN1CCN(C)CC1)Cc1cccs1 | inactive
26 | COc1ccc(/C=C2/C(=O)N(c3ccccc3)N=C2C)c(OC)c1 | inactive
27 | COc1cccc(/C=N/NC(=O)c2[nH]nc3c2CCc2ccccc2-3)c1O | 0.794 µM (active)
28 | CCOC(=O)c1cn[nH]c1NC(=S)Nc1ccccc1 | inactive
29 | CC(C)(C)n1nnnc1C(c1ccc(Cl)cc1)N1CCSCC1 (stereo unspecified) | inactive
30 | CCCCC(CC)CNCc1cccn1CCN1CCOCC1 (stereo unspecified) | inactive
31 | COc1ccc2[nH]c(C(=O)N3CCN(C)CC3)c(C)c2c1 | inactive
